Inconclusive results are not listed. The call rests on the fitted dose curve; in most records, active means well fitted inhibition curve with a large enough effect; inconclusive means small, poorly fitted or top-dose-only effect; inactive means flat fitted curve, though single readings scatter.
Assay: qHTS for Inhibitors of Plasmodium falciparum (HB3) proliferation (AID 504318);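 further: 0% = DMSO vehicle and -100% = artemisinin control; nearly all actives have a fitted effect of over 60% in size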
Conditions: P. falciparum HB3 in erythrocytes, SYBR Green DNA, 72 h; series mostly up to 7.21 µM; activity change, negative = inhibition: at the top concentration
How it was run: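 Parasite growth measured as SYBR Green DNA fluorescence (ex 485, em 535 nm) after overnight lysis following 72 h culture at 37 °C, 0.3% parasitemia, 2.5% hematocrit. Values normalized against DMSO and 0.29 uM artemisinin controls, with plate-stack correction.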

Activity change, negative = inhibition, inactive:
COC(=O)C1(C(=O)OC)CC(CO)C(=O)[C@@H]1c1ccccc1 (stereo partly specified) -11.4%
COC/C=C/C1=CC2=CC(=O)C(C)(OC(=O)c3cnc4ccccc4n3)C(=O)C2=CN1C1CCCC1 (stereo unspecified) -5.4%
COC(=O)C1=C(C(=O)OC)[C@@H]2Nc3ccccc3[C@@]23C[C@@H](C(=O)OC)N(C(=O)c2ccc(Br)cc2)C3=N1 -5.96%
CCCCc1nc2c(c3c1C[C@H](C)OC3)CN(C(=O)Cc1cccc(OC)c1)CC2 -10.7%
C[C@@H]1C[C@](C)(C(=O)c2ccc3ccccc3c2)C=C1c1ccc2ccccc2c1 -3.81%
COc1ccc2c(c1)O[C@@H](c1cccc(C(F)(F)F)c1)[C@H](OC(=O)N[C@H]1CCCc3ccccc31)C2=O -15.6%
COC(=O)CCC(=O)OC1(C)C(=O)C2=CN(CCCCO)C(c3ccc(OC)cc3)=CC2=C(Br)C1=O (stereo unspecified) 0.227%
CCN1C(=O)N[C@@H](c2cccs2)C(C(=O)OC)=C1C 4.48%
CCN1C(=O)N[C@@H](c2cccc(F)c2)C(C(C)=O)=C1C 3.06%
COC(=O)[C@@H]1[C@@H](C)N(CCc2cc(OC)c(OC)c(OC)c2)C(=O)N[C@H]1c1ccccc1 -5.65%
COC(=O)CCC(=O)OC1(C)C(=O)C=C2C=C(C3CC3)N(c3ccccc3)C=C2C1=O (stereo unspecified) -1.58%
COc1cccc([C@@H]2Oc3ccc(Br)cc3[C@H](O)[C@@H]2O)c1 5.68%
C=CCN1c2ccccc2[C@]23C[C@@H](C(=O)OC)N(S(=O)(=O)c4cccs4)C2=NC(C(=O)OC)=C(C(=O)OC)[C@H]13 -6.07%
CC1(C)O[C@@H]2[C@@H](O1)C(c1ccccc1)(c1ccccc1)OP(=O)(O)OC2(c1ccccc1)c1ccccc1 4.61%
CCCCC1=CC2=CC(=O)C(C)(OC(=O)CC)C(=O)C2=CN1c1ccccc1 (stereo unspecified) -0.607%
COC/C=C/C1=CC2=CC(=O)C(C)(OC(=O)c3cnc4ccccc4n3)C(=O)C2=CN1CCOC (stereo unspecified) 1.44%
COC(=O)[C@H]1[C@@H](C)N(Cc2ccccc2)C(=O)N[C@H]1c1cccc(C(F)(F)F)c1 -6.62%
COC(=O)C1=C(C(=O)OC)[C@@H]2N(Cc3ccccc3)c3ccccc3[C@@]23C[C@@H](C(=O)OC)N(C(=O)COCc2ccccc2)C3=N1 -2.98%
CC#CCN1c2ccccc2[C@]23C[C@@H](C(=O)OC)N(C(=O)c4ccc(Br)cc4)C2=NC(C(=O)OC)=C(C(=O)OC)[C@H]13 -5.46%
COC(=O)[C@H]1[C@H](CCc2ccccc2)NC(=O)N(Cc2ccccc2)[C@@H]1C -7.09%
CCOC(=O)CN1C(=O)N[C@@H](c2ccccc2)[C@@H](C(=O)OC)[C@H]1C 0.962%

From PubChem BioAssay (NCATS)
